Only a sample is shown.
aSyn UTR act: Activators working through SNCA 5'UTR binding (MLPCN) | alpha-synuclein 5'UTR reporter, activators screen | AID 1814 | hit rate 7.1% among 300,000 | activity score, % (tested at 7.5 µM), hits read low; in the data active = activity score below about -60%
* marks the source's active call; other numbers are inactive results.

SMILES	aSyn UTR act
CN(C)c1ccc(C(=O)/C=C/c2ccc(Br)cc2)cc1	-79*
O=C(CSc1ncn(-c2ccccc2)n1)c1cccs1	-177*
COc1cccc(NC(=O)NCCC2=CCCCC2)c1	-183*
Nc1c(-c2ccccc2)cnn1-c1ccccc1	-110*
CC(C)c1ccc(OCc2ccc(C(=O)O)o2)cc1	-94*
O=C(Nc1ccccc1F)NC1CCCCCCC1	-115*
COc1cc(-c2nnn(CC(=O)NC3CCS(=O)(=O)C3)n2)ccc1OCc1ccccc1 (stereo not drawn)	-126*
CCCOC1CCCN(C(=O)c2cc(COc3c(F)cccc3F)on2)C1 (stereo not drawn)	-136*
CCOC(=O)Cn1cncc1-c1ccc([N+](=O)[O-])cc1	-119*
O=C(/C=C/c1ccc([N+](=O)[O-])cc1)Nc1cccnc1	-150*
Brc1ccc(N=Cc2ccccn2)cc1	-73*
O=C1/C(=C\c2ccccc2)CCc2c1[nH]c1ccccc21	-121*
Cc1c(CCC(=O)N2CCC(C(=O)O)(c3ccccc3)CC2)c(=O)oc2cc3oc4c(c3cc12)CCCC4	67
Cn1nnnc1SCc1csc(Nc2ccccc2)n1	-109*
O=C(Nc1ccc2nccnc2c1)c1cnccn1	-79*
FCCCOc1ccc(-c2nccc(-c3ccccn3)n2)cc1	-63*
Cc1c(-c2nc(N)nc(Nc3ccccc3F)n2)oc2ccccc12	-178*
Cc1cccc(-n2ncc3c(NCc4cccs4)ncnc32)c1	-112*
S=C(N=Nc1ccccc1)NNc1ccccc1	-132*
O=C(NCc1ccccc1)c1cc(-c2cccs2)on1	-95*
CC(=O)c1cccc(OCc2cc(C(=O)N(C)Cc3ccc(C)o3)no2)c1	-68*
N#C/C(=C(/O)c1ccc(Cl)cc1)c1nc2ccccc2[nH]1	-67*
CC(C)CCNC(=O)c1cc2c(=O)n3ccccc3nc2s1	-146*
Cc1ccc(NC(=O)c2ccc3c(c2)OCO3)cc1Cl	-123*
Cc1occc1C(=O)N/N=C/c1ccc(Br)s1	-149*
SMILES	aSyn UTR act
CC(=O)c1ccc(NC(=O)Nc2ccc(Cl)cc2)cc1	-193*
N=c1oc2c3c4c(cc2cc1C(=O)Nc1ccccc1)CCCN4CCC3	-276*
COc1ccc(NC(=O)/C(C#N)=C\c2ccc(N3CCOCC3)o2)cc1	-95*
CN1CCN(c2ccc(NC(=O)CSc3ccccc3)cc2F)CC1	-107*
O=C(N/N=C/c1ccc([N+](=O)[O-])o1)c1cc(-c2ccc(-c3ccccc3)cc2)nc2ccccc12	76
O=C(/C=C/Nc1ccc(F)cc1Br)c1ccccc1	70
COc1ccc(-c2nn(-c3ccccc3)cc2/C=N/NS(=O)(=O)c2ccccc2)cc1	-62*
COc1ccc(C(C)NCCC(c2ccc(OC(C)C)cc2)c2ccccc2OC)cc1 (stereo not drawn)	93
O=C(COC(=O)c1cc2ccccc2oc1=O)Nc1ccc(F)cc1F	-169*
CCOC(=O)c1ccc(NC(=O)c2ccc3c(c2)OCO3)cc1	-118*
N#C/C(=C\c1ccco1)c1nc2ccccc2s1	-309*
CC(/C=N/Nc1ccc2nncn2n1)=C\c1ccccc1	-72*
CS(=O)(=O)N1CCc2cc(C(=O)OCC(=O)c3ccccc3)ccc21	-138*
O=C(CCCc1ccccc1)NC12CC3CC(CC(C3)C1)C2	-151*
CC(=O)Cn1cnc2sc(-c3ccccc3)cc2c1=O	-175*
OCC1CCCN(C(=S)NCCc2ccccc2)C1 (stereo not drawn)	-106*
CCN1/C(=C/c2sc(-c3ccccc3C)c[n+]2C)Sc2ccccc21	94
Cn1c(SCc2nc3ccccc3s2)nnc1-c1cccs1	-67*
Oc1ccc(Br)cc1C=Nc1ccc2c3c(cccc13)CC2	-69*
Cc1ccc(CC(=O)NCc2ccc(Cl)cc2)cc1	-76*
COc1cccc(NC(=O)c2cnn(-c3ccccc3)c2C)c1	-91*
NC(=O)c1c(NC(=O)c2cccs2)sc2c1CCCCCC2	-122*
COc1cccc(-c2ccc(-c3noc(-c4cccs4)n3)c(OC)n2)c1	-85*
Cc1cc(NC(=O)c2cc3cccc([N+](=O)[O-])c3[nH]2)ccc1F	-93*
Cc1ccc(C(=O)Nc2cccnc2Cl)cc1Cl	-156*
SMILES	aSyn UTR act
CC(/C=N/NC(=O)c1ccncc1)=C\c1ccc(C(C)C)cc1	-146*
Cc1ccccc1OCC(=O)O/N=C(\N)c1ccncc1	-103*
CCOC(=O)c1ccc2nc(NC(=O)C(C)C)sc2c1	-113*
COc1ccc(/C=C/C(=O)NC(=S)N2CCSCC2)cc1	-65*
O=C(CSCc1ccco1)c1cccs1	-174*
COc1cccc(NC(=O)Nc2nc(SC(C)(C)C)ns2)c1	-130*
CC(C)NC(=O)c1cc(-c2ccc3c(c2)OCO3)on1	-110*
Cc1nc(-c2ccc3c(c2)OCCCO3)cs1	-100*
Cc1cc(C)nc(/N=C(\N)Nc2ccc3c(c2)OCCO3)n1	-126*
O=C(Nc1ccc(Cl)cc1Cl)c1cc2ccccc2o1	-110*
COc1ccccc1CC(=O)c1ccc(OCc2ccccc2)cc1	-73*
COc1ccc(Oc2nc(-c3ccccn3)nc3ccccc23)cc1	-110*
COc1ccc(/C(N)=N/OC(=O)CSc2ccccc2)cc1OC	-125*
